Measurements from PubChem BioAssay (NCI).
Several values for one entry are separate records, joined by “and”; a condition that tells them apart may be missing. Equal values may be shown once. About 83,000 compounds went through this panel and 20% of them were active in at least one assay; those are over-represented in the sample as a whole.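 In brief: 96-well plates, 48 h treatment, single concentration, percent growth endpoint.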 A number with no mark means an inactive call. Activity calls are given as the source filed them. The calls were made as follows: active = growth percent below 10; inactive = the rest.

What was measured:
Assay in all cases: NCI-60 one-dose screen, 48 h (100 = growth as untreated, 0 = no growth, -100 = all killed)
Details in all cases: 10 µM unless noted
SR leukemia = system: SR leukemia
RPMI-8226 leukemia = system: RPMI-8226 leukemia
OVCAR-8 ovarian = system: OVCAR-8 ovarian
OVCAR-5 ovarian = system: OVCAR-5 ovarian
OVCAR-4 ovarian = system: OVCAR-4 ovarian
SK-OV-3 ovarian = system: SK-OV-3 ovarian
IGROV1 ovarian = system: IGROV1 ovarian
OVCAR-3 ovarian = system: OVCAR-3 ovarian
HS 578T breast = system: HS 578T breast
NCI/ADR-RES ovarian = system: NCI/ADR-RES ovarian
T-47D breast = system: T-47D breast
MDA-MB-435 melanoma = system: MDA-MB-435 melanoma
SW-620 colon = system: SW-620 colon
MCF7 breast = system: MCF7 breast
HCT-116 colon = system: HCT-116 colon
HCC-2998 colon = system: HCC-2998 colon
KM12 colon = system: KM12 colon
MDA-MB-468 breast = system: MDA-MB-468 breast
BT-549 breast = system: BT-549 breast

Row | SMILES | growth (SR leukemia) | growth (RPMI-8226 leukemia) | growth (OVCAR-8 ovarian) | growth (OVCAR-5 ovarian) | growth (OVCAR-4 ovarian) | growth (SK-OV-3 ovarian) | growth (IGROV1 ovarian) | growth (OVCAR-3 ovarian) | growth (HS 578T breast) | growth (NCI/ADR-RES ovarian) | growth (T-47D breast) | growth (MDA-MB-435 melanoma) | growth (SW-620 colon) | growth (MCF7 breast) | growth (HCT-116 colon) | growth (HCC-2998 colon) | growth (KM12 colon) | growth (MDA-MB-468 breast) | growth (BT-549 breast)
1 | Clc1ccc(-c2nc3c4c(-c5ccccc5)c(-c5ccccc5)n(Cc5ccccc5)c4ncn3n2)cc1 | 5.49% (active) | -34.7% (active) | 11.6% | 16.6% | 16.4% | -10.2% (active) | 16.1% | 14.7% | -8.15% (active) | 70.9% | 7.51% (active) | 5.5% (active) | 12% | -2.7% (active) | 3.25% (active) | 22.1% | 9.06% (active) | -40.4% (active) | 
2 | O=c1[nH]c2ccccc2cc1COc1ccc(Nc2nccc(-c3ccc(Cl)cc3)n2)cc1 | 103% | 108% | 102% | 106% | 95.6% | 94.5% | 102% | 138% | 85.7% | 101% | 92.2% | 102% | 105% | 91.3% | 96.4% | 116% | 99.3% | 89.6% | 
3 | COc1ccc(-n2c(NC(=O)N3CCN(C)CC3)c(C#N)c3ccccc32)cc1 | 31.5% | 41.6% | 66.8% | 55.1% | 43.3% | 55% | 34.2% | 42.6% | 27.3% | 59.5% | 55.2% | 71.7% | 69.2% | 35.5% | 48% | 89% | 34.1% | 38.3% | 
4 | COc1ccc(CCC2NCCc3c(Br)c4c(c(OC)c32)OCO4)cc1 (stereo not given) | -6.62% (active) | 11% | 27.9% | 11.6% | 42.4% | 28.8% | 1.92% (active) | 1.09% (active) | 8.95% (active) | -13.9% (active) |  | -64.5% (active) | 2.69% (active) | 3.82% (active) | 4.11% (active) | -23.2% (active) | 3.9% (active) | -18.1% (active) | -19% (active)
5 | Cc1ccc(N=Nc2c(N)nn3c(-c4cc5cc(Br)ccc5oc4=O)ccnc23)cc1 | 50.2% | 93.5% | 54% | 54.8% | 102% | 98.6% | 45.2% | 108% | 69.4% | 29% |  | 113% | 107% | 51.1% | 44.5% | 87.1% | 72.4% | 73.5% | 53%
6 | COc1ccc2oc(=O)c(-c3csc(N/N=C(\C)c4cc(OC)c(OC)c(OC)c4)n3)cc2c1 | 70.4% | 72.9% | 86.2% | 109% | 86.5% | 172% | 91.2% | 110% | 110% | 77.9% |  | 99.2% | 108% | 79.8% | 92.2% | 112% | 87.6% | 79.9% | 39%
7 | Cc1nn(-c2ccccc2)c2nc(C)n(C(=O)N/N=C/c3ccccc3)c(=O)c12 | 115% | 103% | 101% | 101% | 101% | 95.5% | 97.6% |  | 84.3% | 100% | 90.6% | 102% | 101% | 92.9% | 102% | 100% | 99.4% |  | 101%
8 | COc1ccc2nc(NC(=O)c3ccc(N(C)C)cc3)sc2c1 | 42.5% | 31.9% | 75.7% | 93% | 75% | 111% | 99.5% | 94.5% | 95.9% | 52.9% |  | 79.8% |  | 44.7% | 79.8% | 98.2% | 57.8% | 41.1% | 58.7%
9 | Oc1cncc(-c2ccc3ncnc(N4CCc5cc(F)c(Cl)cc54)c3c2)c1 | 42.5% | 55.2% | 37.4% | 59.8% | 40.6% | 54.3% | 5.56% (active) | 58% | 18.1% | 61.9% |  | 69.6% | 62.8% | 35.3% | 48.8% | 51.7% | 61.4% | 48.2% | 73.1%
10 | COc1nc(N)ncc1-c1ccc2ncnc(N3CCc4cc(F)c(Cl)cc43)c2c1 | -11.2% (active) | 14% | -24.1% (active) | -2.67% (active) | -84.5% (active) | -36.6% (active) | -45.3% (active) | -24.7% (active) | 7.35% (active) | 18.9% |  | 68.2% | 34.3% | 29.8% | -8.98% (active) | 12.2% | 70% | -24.9% (active) | 19.9%
11 | CSc1ccc(OCc2nc3ccccc3n2-c2cccc(NS(C)(=O)=O)c2)cc1 | 82.6% and 89.5% | 93.7% and 91.1% | 99.5% and 88.4% | 130% and 117% | 93.8% and 69.4% | 110% and 83.5% | 95.3% and 82.8% | 118% | 80.9% and 65% | 96.5% and 79.7% |  | 105% and 98.3% | 102% and 94.4% | 89.9% and 55.7% | 101% and 70.6% | 122% and 112% | 103% and 78.8% | 110% and 98.2% | 131% and 105%
12 | COc1ccc(C(=O)NNC(=O)CSc2nc3sc4c(c3c(=O)n2-c2ccc(Cl)cc2)CCCC4)cc1 | 48.2% | 79% | 24.3% | 78.9% | 78.6% | 70.4% | 89.2% | 106% | 60.4% | 56.9% |  | 93.4% | 88% | 63.5% | 72.7% | 111% | 98% | 88.3% | 
13 | C[C@H](NC(=O)c1ccc2c(-c3ccc(C(F)(F)F)cc3)cccc2c1)c1ccccn1 | 33.3% | 21.4% | 44.7% | 75.2% | 42% | 64% | 55.8% | 45.6% | 53.2% | 32.5% |  | 56% | 68.1% | 26% | 35.4% | 49.9% | 47.5% | 7.67% (active) | 54.3%
14 | c1n[nH]cc1-c1nc2ccc3[nH]ncc3c2c2c1CC1(CCOCC1)CC2 | 2.94% (active) | 49.8% | 35.4% | 87.7% | 70.2% | -0.483% (active) | 61.2% | 52.5% | 5.29% (active) | 96.5% |  | 29.3% |  | 31.8% | 11.1% | 41.1% | 47.3% | 5.4% (active) | 10.9%
15 | N#CC1=C(c2cccs2)Nc2c(c(-c3ccccc3)nn2-c2ccccc2)C12C(=O)Nc1ccc(Br)cc12 (stereo not given) | -1.14% (active) | 2.85% (active) | -14.6% (active) | -60.4% (active) | 0.653% (active) | -0.147% (active) | -7.57% (active) | -25.7% (active) | -7.18% (active) | 10.5% |  | -40.1% (active) | -24.6% (active) | 7.23% (active) | -52.8% (active) | 6.28% (active) | -12.2% (active) | -31.9% (active) | -68.4% (active)
16 | CC1=C(C(=O)OCc2ccccc2)C(c2ccc(N(C)C)cc2)n2c(nc3ccccc32)N1 (stereo not given) | 46% | 81.4% | 95.6% | 102% | 81.4% | 95.4% | 84% | 92.6% | 61.7% | 73.2% |  | 29.4% | 103% | 65.2% | 87.7% | 90.8% | 73.4% | 69.8% | 
17 | O=C(N/N=C/c1ccc(Cl)cc1)c1ccc(OCc2nc3ccc(Cl)cc3[nH]2)cc1 | 3.65% (active) | 40.3% | -12.1% (active) | 35.4% | -8.33% (active) | 14.5% | 15.4% | -20.3% (active) | 25.2% | 45.4% |  | -15.7% (active) | -40.3% (active) | -21.7% (active) | 22.7% | 18.2% | 52.9% | 52.4% | 
